Data on 40 compounds can be found in PubChem BioAssay (EPA / NIEHS).

Results filed as inconclusive are left out. Activity calls are given as the source filed them. The calls were made as follows: active = hit-call score of the fitted dose curve at least 0.9, where 1 is the maximum; inconclusive = response in the unintended direction; inactive = score below 0.9.

Read-out in this experiment: xenobiotic metabolism (CYP1A2), CYP1A2 (gene 1544)
The experiment is described as follows: CLD_CYP1A2_24hr: CellzDirect (CLD) Gene Expression Assay for xenobiotic metabolism (CYP1A2) at 24 hours (AID 2283683). The procedure:
CLD_24hr is a cell-based, multiplexed-readout assay that uses hepatocyte, a human liver primary cell, with measurements taken at 24 hours after chemical dosing in a 96-well plate.CLD_CYP1A2_24hr is one of 16 assay component(s) measured or calculated from the CLD_24hr assay. It is designed to make measurements of mRNA induction, a form of inducible reporter, as detected with chemiluminescence signals by Quantitative Nuclease Protection Assay (qNPA) technology.Data from the assay component CLD_CYP1A2_24hr was analyzed at the endpoint, CLD_CYP1A2_24hr, in the positive analysis fitting direction relative to DMSO as the negative control and baseline of activity. Using a type of inducible reporter, gain-of-signal activity can be used to understand changes in the reporter gene as they relate to the gene CYP1A2. Furthermore, this assay endpoint can be referred to as a primary readout. To generalize the intended target to other relatable targets, this assay endpoint is annotated to the cyp intended target family, where subfamily is xenobiotic metabolism.
Human hepatocyte cultures were treated daily for two consecutive days with fresh dosing solutions containing appropriate concentrations of the 320 ToxCast chemicals (chemical identities were blinded to CellzDirect and other ToxCast collaborators), vehicle control (0.2% DMSO), and positive control inducers as summarized in Table 1. Due to the large number of treatment groups and chemicals examined, the ToxCast chemicals were divided into two groups (spanning two independent cultures of hepatocytes from separate donor preparations (Hu778: ToxCast plates 1 and 2; Hu776: ToxCast plates 3 and 4). Each preparation of human hepatocyte cultures was treated with respective vehicle control, medium only control, set of six positive controls/reference chemicals for the five hepatic receptor pathways, and a subset of eight of the ToxCast chemicals (indoxacarb, pyrithiobac-sodium, norflurazon, cyhalofop-butyl, methomyl, thiram, acetochlor, and propiconazole). These replicate data, coupled with internal replicates designed within the blinded ToxCast chemical library, provided additional data to evaluate interindividual differences between hepatocyte preparations and their potential impact on chemical profiles.Cell morphology and integrity were evaluated using phase-contrast microscopy as an indicator of hepatocyte cell health (Tyson & Green, 1987). Cultures for each treatment group (i.e., media, vehicle [0.2% DMSO], positive control inducers [multiple concentrations], and the ToxCast chemicals [multiple concentrations]) were observed and cell morphology was assessed relative to vehicle control cultures at each harvest time point (0, 6, 24, or 48 h). […] Images were evaluated at the conclusion of the study to assess changes in cell integrity and account for the effects of chemical exposure on uncharacteristic changes in concentration-dependent gene expression profiles. The results from these determinations of apparent cytotoxicity were annotated (yes/no) alongside the corresponding qNPA data for reference.At the conclusion of each treatment period, hepatocyte cultures (96-well) were washed with 1 volume of HBSS, lysed by addition of 25 ul ArrayPlate lysis buffer (HTG, Tucson, AZ), and 70 ul/well of Denaturation Oil, denatured by incubation at 95C for 10 min, and frozen at approximately -70C until analysis by nuclease protection assay (qNPA) (Roberts et al., 2007). For qNPA analysis, cell lysates were thawed at 50C for approximately 30 min, qNPA probes were added, and samples were incubated at 95C for 10 min to begin the detection process by denaturing the target RNA, dissociating the duplexes and secondary structure hybridization. At the conclusion of the hybridization period, S1 nuclease reagent was added to each sample to digest all nonprotected nucleotides at 50C for 60-90 min. […]
As to `CC(C)=CC1C(C(=O)OCN2C(=O)C3=C(CCCC3)C2=O)C1(C)C` (stereo not given), the result was inactive.

For the compound `CON=C(C(=O)OC)c1ccccc1CON=C(C)c1cccc(C(F)(F)F)c1`, the compound was classed as inactive.

`CCOP(=S)(OCC)Oc1cc(C)nc(C(C)C)n1`: the AC50 was 7.6 µM (active).

For `CN(C)[C@@H]1C(=O)C(C(N)=O)=C(O)[C@@]2(O)C(=O)C3=C(O)c4c(O)cccc4[C@@](C)(O)[C@H]3[C@H](O)[C@@H]12`, the result was inactive.

Turning to `CCCSP(=O)(OCC)Oc1ccc(Br)cc1Cl` (stereo not given), the AC50 was 4.13 µM (active).

Take `CNC(=O)ON=C(SC)C(=O)N(C)C`: the call was inactive.

For `FC(F)C(F)(F)OCC(Cn1cncn1)c1ccc(Cl)cc1Cl` (stereo not given), the AC50 is 1.46 µM (active).

On to `CCCCN(CC)c1c([N+](=O)[O-])cc(C(F)(F)F)cc1[N+](=O)[O-]`, for which the AC50 is 7.29 µM (active).

For `Cc1ccn2nc(S(=O)(=O)Nc3c(F)cccc3F)nc2n1`, the compound was called inactive.

Consider `CCCCSP(=O)(SCCCC)SCCCC`, for which the AC50 was 2.48 µM (active).

As for `CCC(CC)Nc1c([N+](=O)[O-])cc(C)c(C)c1[N+](=O)[O-]`, the AC50 is 33.4 µM (active).

Take `CCOC(=O)CC(SP(=O)(OC)OC)C(=O)OCC` (stereo not given): the AC50 is 2.38 µM (active).

For `COP(=O)(NC(C)=O)SC` (stereo not given), the outcome was inactive.

In the case of `Nc1c(Cl)cc([N+](=O)[O-])cc1Cl`, the concentration at half-maximal activity (AC50) was 20 µM (active).

Take `CN1COCN(Cc2cnc(Cl)s2)C1=N[N+](=O)[O-]`: the call was inactive.

As to `C#CCC1=C(C)C(OC(=O)C2C(C=C(C)C)C2(C)C)CC1=O` (stereo not given), the half-maximal activity concentration (AC50) is 20 µM (active).

For the compound `CCOC(=O)COc1cc(-c2nn(C)c(OC(F)F)c2Cl)c(F)cc1Cl`, the compound was classed as inactive.

For `O=C(O)c1cc(Oc2ccc(C(F)(F)F)cc2Cl)ccc1[N+](=O)[O-]`, the call was inactive.

Consider `O=c1ccc(=O)[nH][nH]1`, for which the outcome was inactive.

As for `Cc1cc(C2CC2)nc(Nc2ccccc2)n1`, the AC50 was 4.15 µM (active).

For the compound `CC(C1CC1)C(O)(Cn1cncn1)c1ccc(Cl)cc1` (stereo not given), the AC50 was 4.89 µM (active).

As to `CC1=NNC(=O)N(/N=C/c2cccnc2)C1`, the AC50 was 5.59 µM (active).

Consider `CCOP(=S)(OCC)Oc1ccc2c(C)c(Cl)c(=O)oc2c1`, for which the AC50 is 0.527 µM (active).

As to `CCOP(=S)(OCC)Oc1ccc([N+](=O)[O-])cc1`, the AC50 is 4.89 µM (active).

Regarding `CSC1=N[C@@](C)(c2ccccc2)C(=O)N1Nc1ccccc1`, the AC50 is 3.97 µM (active).

On to `CCc1cccc(C)c1N(C(=O)CCl)C(C)COC` (stereo not given), for which the AC50 was 3.97 µM (active).

In the case of `CCOP(=O)(SC(C)CC)N1CCSC1=O` (stereo not given), the result was inactive.

For the compound `CNc1cnn(-c2cccc(C(F)(F)F)c2)c(=O)c1Cl`, the AC50 was 5.72 µM (active).

Regarding `CC(C)N(C(=O)SCC(Cl)=C(Cl)Cl)C(C)C`, the outcome was inactive.

Consider `CCOP(=S)(OCC)SCCSCC`, for which the AC50 was 6.62 µM (active).

On to `CN(C)C(=O)Nc1cccc(C(F)(F)F)c1`, for which the AC50 was 3.66 µM (active).

As to `CCc1cccc(CC)c1N(COC)C(=O)CCl`, the call was inactive.

Consider `CCC(=NOC/C=C/Cl)C1=C(O)CC(C2CCOCC2)CC1=O` (stereo not given), for which the compound was called inactive.

In the case of `CCOP(=S)(OCC)OC(Cl)C(Cl)(Cl)Cl` (stereo not given), the AC50 was 15.5 µM (active).

As to `CCCOCC(=Nc1ccc(Cl)cc1C(F)(F)F)n1ccnc1`, the AC50 is 1.89 µM (active).

`COc1cccc(C(=O)NN(C(=O)c2cc(C)cc(C)c2)C(C)(C)C)c1C`: the half-maximal activity concentration (AC50) was 32.6 µM (active).

Take `Nc1nc(N)nc(NC2CC2)n1`: the call was inactive.

In the case of `CNC(=O)ON=C(C)SC`, the call was inactive.

As for `COP(=O)(OC)OC(Br)C(Cl)(Cl)Br` (stereo not given), the compound was classed as inactive.

As for `CCOP(=O)(NC(C)C)Oc1ccc(SC)c(C)c1` (stereo not given), the AC50 was 6.73 µM (active).

For orientation: AC50 means the midpoint of the concentration-response curve, whichever way the signal moves.
